# Compound activity from PubChem BioAssay.
# BRCA1 expr act: qHTS Assay to Identify Small Molecule Activators of BRCA1 Expression; MCF7-BRCA1-FFLuc reporter, luminescence, 48 h; response scale: scaled: vehicle 0%, 10 µM genistein 100%; hit rate 1.1% among 380,000; Potency, µM (doses to about 46.1 µM), for the others: at the highest dose activation, usual class: activators; also: nearly all actives have a fitted effect of over 80% in size
#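 Quantitative HTS in MCF7 cells stably reporting BRCA1 expression via firefly luciferase. Compound treatment lasts 48 h at 37 °C in phenol-red free MEM. Activation is expressed relative to genistein at 10 microM and DMSO.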
# VDR inh: Inhibitors of the vitamin D receptor (VDR): qHTS; Vitamin D3 receptor (Homo sapiens), P11473; VDR-SRC2-3 peptide fluorescence polarization, 2 h; Potency, µM, for the others: max response, negative = inhibition, most hits filed as inhibitors; hit rate 0.93% among 400,000; also: % is scaled to controls: 0 for no effect and ±100 for the full control effect
#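 Two reagent solutions held at 4 deg C in the dark were dispensed, compounds pinned at 23 nl, and the mixture incubated 2 h at room temperature. Read-out: fluorescence polarization of VDR–SRC2-3 peptide binding.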
# Tb PFK inh-1: qHTS Assay to Find Inhibitors of T. brucei phosphofructokinase. ATP-dependent 6-phosphofructokinase (Trypanosoma brucei brucei), O15648. T. brucei PFK, ADP-Glo luminescence. Potency, µM (doses to about 57.5 µM), without a hit: top-dose activity, negative = inhibition, most hits filed as inhibitors. hit rate 0.17% among 330,000. AID 485367, 2010;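 also: 0% = uninhibited 1x PFK enzyme wells and -100% = no-enzyme wells; nearly all actives have a fitted effect of over 60% in size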
# Target sequence (O15648 whole entry, looked up): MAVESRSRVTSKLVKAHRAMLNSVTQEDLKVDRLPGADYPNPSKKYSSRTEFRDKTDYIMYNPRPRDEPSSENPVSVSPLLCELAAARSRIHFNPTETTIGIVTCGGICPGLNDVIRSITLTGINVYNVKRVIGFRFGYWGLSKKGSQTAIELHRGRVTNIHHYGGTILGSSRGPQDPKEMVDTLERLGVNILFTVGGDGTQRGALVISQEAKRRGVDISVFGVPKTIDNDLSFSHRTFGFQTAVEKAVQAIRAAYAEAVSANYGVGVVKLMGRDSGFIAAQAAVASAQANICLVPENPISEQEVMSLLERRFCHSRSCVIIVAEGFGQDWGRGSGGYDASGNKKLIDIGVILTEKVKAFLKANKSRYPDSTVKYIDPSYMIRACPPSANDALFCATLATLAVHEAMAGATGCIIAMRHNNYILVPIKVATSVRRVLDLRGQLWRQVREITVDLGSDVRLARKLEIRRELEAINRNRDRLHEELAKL
#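 Compounds were pin-transferred as a titration series up to 57 uM into substrate buffer (0.5 mM F6P, 0.1 mM ATP, pH 8.0), then 1.25 nM PFK was added and reactions ran 45 min before ADP-Glo detection.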
# PLK1 PBD inh: qHTS for Inhibitors of PLK1-PDB (polo-like kinase 1 - polo-box domain): Primary Screen; AID 720504, 2013; Potency, µM, for inactives: max response, negative = inhibition, hits mostly inhibitors; Plk1 PBD binding of FITC phosphopeptide, fluorescence polarization; hit rate 2.8% among 360,000; also: series mostly up to about 57 µM; % is scaled to controls: 0 for no effect and ±100 for the full control effect; nearly all actives have a fitted effect of over 65% in size
# TbPFK ATP: Tb PFK orthogonal confirmatory assay using ATP depletion (Kinase-Glo Plus) as an alternative measure of Tb PFK activity: Hit Validation | shares compounds with Tb PFK inh-1 | hit rate 47% among 1,100 | AID 504636, 2011 | Potency, µM (titrated, usually from 57.5 µM), inactives show at the top dose inhibition | Tb PFK enzyme, ATP depletion, Kinase-Glo Plus luminescence; calls by dose curve; also: nearly all actives have a fitted effect of over 60% in size
# Tb PFK inh-2: Inhibitors of T. brucei phosphofructokinase: Hit Validation; shares compounds with Tb PFK inh-1; purified T. brucei PFK, ADP-Glo luminescence, 45 min; Potency, µM (titrated, usually from 57.5 µM), inactives show at the top dose activity change, negative = inhibition, usual class: inhibitors; hit rate 41% among 1,100; AID 504637, 2011;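 also: plate controls were full PFK enzyme control for no effect and no enzyme control for full effect; nearly all actives have a fitted effect of over 60% in size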
# VDR confirm: qHTS for Inhibitors of the vitamin D receptor (VDR): Hit Validation in Primary Screen. VDR-coactivator inhibition assay, qHTS confirmation. shares compounds with VDR inh. hit rate 89% among 840. Potency, µM, actives largely listed as inhibitors
# VDR FP fluor: qHTS for Inhibitors of the vitamin D receptor (VDR): Hit Validation using a Fluorescein Assay; shares compounds with VDR inh; VDR-coactivator binding, fluorescein fluorescence polarization; Potency, µM (top dose mostly 57.1 µM), without a hit: at the top dose activity change, negative = inhibition, usual class: inhibitors; hit rate 48% among 840
# VDR bla reporter: qHTS for Inhibitors of the vitamin D receptor (VDR): Hit Validation using a Beta-Lactamase Assay. hit rate 23% among 840. VDR beta-lactamase reporter cells, FRET ratio; cells co-treated with VDR agonist LG190178. AID 602202, 2012. Potency, µM (highest dose often 46.1 µM), inactives show at the top dose activity change, negative = inhibition, most hits filed as inhibitors. shares compounds with VDR inh; also: % is scaled to controls: 0 for no effect and ±100 for the full control effect
# VDR viability: qHTS for Inhibitors of the vitamin D receptor (VDR): Hit Validation using a Cytotoxicity Assay | shares compounds with VDR inh | cytotoxicity counter-screen, cell viability, qHTS | Potency, µM (highest dose often 48.3 µM), for inactives: at the top dose activity change, negative = cytotoxicity, actives largely listed as cytotoxic | hit rate 18% among 840;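 also: plate controls were DMSO for no effect and high-concentration cycloheximide for full effect; nearly all actives have a fitted effect of over 75% in size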
# TbPYK confirm: qHTS of Trypanosoma Brucei Inhibitors: Confirmatory Assay for Cherry-picked Compounds; Potency, µM (series often up to 76.9 µM), for the others: top-dose activity change, negative = inhibition, hits mostly inhibitors; AID 720569, 2013; recombinant TbPYK, Kinase-Glo ATP luminescence; hit rate 67% among 890; shares compounds with PLK1 PBD inh; also: % is scaled to controls: 0 for no effect and ±100 for the full control effect; nearly all actives have a fitted effect of over 70% in size
# TbPYK ADP-Glo: qHTS of Trypanosoma Brucei Inhibitors: Orthogonal Assay for Cherry-picked Compounds; hit rate 62% among 890; Potency, µM (titrated, usually from 76.9 µM), without a hit: at the highest dose activity change, negative = inhibition, usual class: inhibitors; shares compounds with PLK1 PBD inh; recombinant TbPYK, ADP-Glo luminescence, 60 min; also: % is scaled to controls: 0 for no effect and ±100 for the full control effect; nearly all actives have a fitted effect of over 75% in size
# * = called active by the depositor; ? = inconclusive; · = not tested or not shown. This is a sample that favours compounds with a hit; in the whole collection about 3.9% have one here. Unless noted, calls follow the shape of the dose curve; as a rule, active = well fitted curve in the direction sought with a large enough effect; inconclusive = small, poorly fitted or top-dose-only effect, or another doubt; inactive = no such curve, though single readings can be large; an effect the other way counts as inactive or inconclusive. Potency is read from the fitted curve at half-maximal effect.
SMILES,BRCA1 expr act,VDR inh,Tb PFK inh-1,PLK1 PBD inh,TbPFK ATP,Tb PFK inh-2,TbPYK confirm,TbPYK ADP-Glo,others
COc1ccc(N2C(=O)CS(=O)C(c3ccccc3)C2=O)cc1 (centres undefined),-6.0%,35.5µM*,?,2.38µM*,?,-19.2%,12.6µM*,25.1µM*,
O=C1CCC(C(=O)Nc2cccc(S(=O)(=O)Nc3ccccc3F)c2)=NN1,-12.2%,25.1µM*,?,2.38µM*,3.38µM*,9.53µM*,6.31µM*,6.31µM*,VDR confirm=?;VDR FP fluor=?;VDR bla reporter=25.2%;VDR viability=14.1%
COc1ccc(N2C(=O)CC(N3CCC(n4c(=O)[nH]c5ccccc54)CC3)C2=O)cc1 (centres undefined),7.5%,-0.2%,5.4%,-5.7%,·,·,·,·,
Cc1cc(O)c(-c2cc(O)c(C)cc2O)cc1O,-88.8%,25.1µM*,12µM*,4.74µM*,3.01µM*,8.49µM*,31.6µM*,11.2µM*,
CC(C)C[C@H]1C(=O)N2CCC[C@H]2[C@]2(O)O[C@](NC(=O)[C@@H]3C=C4c5cccc6[nH]c(Br)c(c56)CC4N(C)C3)(C(C)C)C(=O)N12 (some centres undefined),-33.2%,-13.6%,-2.2%,-6.7%,·,·,·,·,
COc1ccc(N2C(=O)/C(=C/c3cccs3)NC2=S)cc1,20.2%,?,15.1µM*,2.67µM*,6.01µM*,6.01µM*,8.91µM*,12.6µM*,
O=C1C(=Cc2ccccc2)N2CCC1CC2,8.2%,7.9%,·,1.8%,·,·,·,·,
O=C(O)c1ccc2c(c1)C(=O)/C(=C/c1ccccc1)C2=O,-6.9%,?,?,2.38µM*,-16.4%,?,15.8µM*,35.5µM*,
